In paper PMC11006913:
Changes are numbered by the printed parent chain.

Experiments:
Experiment in all cases: PBM; 200 nM protein, PBS
Conditions in all cases: dsDNA, one strand shown
HOXB4 [1] = target: HOXB4 (Homo sapiens, UniProt P17483 148-234)
VENTX [2] = target: T1, VENTX (Homo sapiens, UniProt O95231 78-163, R121Q)
T1 sequence: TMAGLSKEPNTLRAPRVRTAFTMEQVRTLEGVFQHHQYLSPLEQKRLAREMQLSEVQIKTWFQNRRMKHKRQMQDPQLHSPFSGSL

ALX4 = ALX4 (Homo sapiens, UniProt Q9H161 200-286)
PAX4 [3] = target: T2, PAX4 (Homo sapiens, UniProt O43316 9-242, R200K)
T2 sequence: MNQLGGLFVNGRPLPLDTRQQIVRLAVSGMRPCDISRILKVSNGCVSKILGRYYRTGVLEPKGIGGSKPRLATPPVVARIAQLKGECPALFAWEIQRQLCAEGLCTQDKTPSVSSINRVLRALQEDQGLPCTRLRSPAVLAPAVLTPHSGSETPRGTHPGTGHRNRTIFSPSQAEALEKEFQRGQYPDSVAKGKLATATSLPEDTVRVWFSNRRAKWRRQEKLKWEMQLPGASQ

PRRX1 [4] = target: PRRX1 (Homo sapiens, UniProt P54821 80-166, F113S)
PRRX1 (Homo sapiens, UniProt P54821 80-166, F113S), sequence (P54821 80-166 F113S): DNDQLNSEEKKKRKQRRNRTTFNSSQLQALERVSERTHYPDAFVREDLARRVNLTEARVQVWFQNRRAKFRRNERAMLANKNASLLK

VENTX [5] = target: T3, VENTX (Homo sapiens, UniProt O95231 78-163, Y115F)
T3 sequence: T1 sequence with Y38F, Q44R

HOXB6 = HOXB6 (Homo sapiens, UniProt P17509 132-218, K202E)
HOXB6, sequence (P17509 132-218 K202E): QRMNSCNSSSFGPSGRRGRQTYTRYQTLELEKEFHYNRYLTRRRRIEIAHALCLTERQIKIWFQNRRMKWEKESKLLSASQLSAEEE

HOXA2 [6] = target: HOXA2 (Homo sapiens, UniProt O43364 129-215, R185T)
HOXA2 (Homo sapiens, UniProt O43364 129-215, R185T), sequence (O43364 129-215 R185T): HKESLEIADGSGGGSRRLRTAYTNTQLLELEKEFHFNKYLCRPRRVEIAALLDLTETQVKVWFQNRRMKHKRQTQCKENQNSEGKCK

HOXA4 [7] = target: HOXA4 (Homo sapiens, UniProt Q00056 201-287, R217L)
HOXA4 (Homo sapiens, UniProt Q00056 201-287, R217L), sequence (Q00056 201-287 R217L): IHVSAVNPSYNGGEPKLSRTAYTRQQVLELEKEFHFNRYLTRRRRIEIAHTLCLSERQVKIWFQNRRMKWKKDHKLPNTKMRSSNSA

HOXB4 [8] = target: HOXB4 (Homo sapiens, UniProt P17483 148-234, V174I)
HOXB4 (Homo sapiens, UniProt P17483 148-234, V174I), sequence (P17483 148-234 V174I): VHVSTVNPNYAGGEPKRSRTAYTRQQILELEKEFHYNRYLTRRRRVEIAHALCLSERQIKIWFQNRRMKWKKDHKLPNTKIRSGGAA

PAX4 [9] = target: T4, PAX4 (Homo sapiens, UniProt O43316 9-242, R200Q)
T4 sequence: T2 sequence with K192Q

HOXA2 [10] = target: HOXA2 (Homo sapiens, UniProt O43364 129-215, R185K)
HOXA2 (Homo sapiens, UniProt O43364 129-215, R185K), sequence (O43364 129-215 R185K): as the sequence (O43364 129-215 R185T) above, with T57K counted along it

PAX4 [11] = target: T5, PAX4 (Homo sapiens, UniProt O43316 9-242, F177V)
T5 sequence: T2 sequence with F169V, K192R

MSX2 [12] = target: MSX2 (Homo sapiens, UniProt P35548 130-214)
MSX2 (Homo sapiens, UniProt P35548 130-214), sequence (P35548 130-214): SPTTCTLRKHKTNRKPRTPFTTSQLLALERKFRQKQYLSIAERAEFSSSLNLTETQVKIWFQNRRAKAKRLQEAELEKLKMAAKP

PAX4 [13] = target: T6, PAX4 (Homo sapiens, UniProt O43316 9-242, F177Y)
T6 sequence: T2 sequence with F169Y, K192R

MSX2 [14] = target: MSX2 (Homo sapiens, UniProt P35548 130-214, F161Y)
MSX2 (Homo sapiens, UniProt P35548 130-214, F161Y), sequence (P35548 130-214 F161Y): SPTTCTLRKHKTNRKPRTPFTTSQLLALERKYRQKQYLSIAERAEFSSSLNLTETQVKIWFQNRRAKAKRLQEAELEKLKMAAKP

VAX1 [15] = target: VAX1 (Homo sapiens, UniProt Q5SQQ9 86-172, T142I)
VAX1 (Homo sapiens, UniProt Q5SQQ9 86-172, T142I), sequence (Q5SQQ9 86-172 T142I): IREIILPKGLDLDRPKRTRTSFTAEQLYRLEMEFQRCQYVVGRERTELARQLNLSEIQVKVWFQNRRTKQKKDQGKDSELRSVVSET

HOXA4 [16] = target: HOXA4 (Homo sapiens, UniProt Q00056 201-287, W262F)
HOXA4 (Homo sapiens, UniProt Q00056 201-287, W262F), sequence (Q00056 201-287 W262F): as the sequence (Q00056 201-287 R217L) above, with L17R, W62F counted along it

PRRX1 [17] = target: PRRX1 (Homo sapiens, UniProt P54821 80-166)
PRRX1 (Homo sapiens, UniProt P54821 80-166), sequence (P54821 80-166): as the sequence (P54821 80-166 F113S) above, with S34F counted along it

VAX1 [18] = target: VAX1 (Homo sapiens, UniProt Q5SQQ9 86-172, K157R)
VAX1 (Homo sapiens, UniProt Q5SQQ9 86-172, K157R), sequence (Q5SQQ9 86-172 K157R): as the sequence (Q5SQQ9 86-172 T142I) above, with I57T, K72R counted along it

ALX4, sequence (Q9H161 200-286): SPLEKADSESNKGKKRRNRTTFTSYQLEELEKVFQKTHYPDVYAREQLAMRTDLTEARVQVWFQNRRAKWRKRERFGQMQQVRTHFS
HOXB4 (Homo sapiens, UniProt P17483 148-234), sequence (P17483 148-234): as the sequence (P17483 148-234 V174I) above, with I27V counted along it

Row | Sequence | binding signal (HOXB4 [1]) | binding signal (VENTX [2]) | binding signal (ALX4) | binding signal (PAX4 [3]) | binding signal (PRRX1 [4]) | binding signal (VENTX [5]) | binding signal (HOXB6) | binding signal (HOXA2 [6]) | binding signal (HOXA4 [7]) | binding signal (HOXB4 [8]) | binding signal (PAX4 [9]) | binding signal (HOXA2 [10]) | binding signal (PAX4 [11]) | binding signal (MSX2 [12]) | binding signal (PAX4 [13]) | binding signal (MSX2 [14]) | binding signal (VAX1 [15]) | binding signal (HOXA4 [16]) | binding signal (PRRX1 [17]) | binding signal (VAX1 [18])
1 | AATTAATA | 13.2 upbm affinity estimate (log intensity, higher = more binding, comparable within an allelic series) | 11.9 upbm affinity estimate (log intensity, higher = more binding, comparable within an allelic series) | 14 upbm affinity estimate (log intensity, higher = more binding, comparable within an allelic series) | 12 upbm affinity estimate (log intensity, higher = more binding, comparable within an allelic series) | 11.4 upbm affinity estimate (log intensity, higher = more binding, comparable within an allelic series) | 11.6 upbm affinity estimate (log intensity, higher = more binding, comparable within an allelic series) | 10.2 upbm affinity estimate (log intensity, higher = more binding, comparable within an allelic series) | 12.6 upbm affinity estimate (log intensity, higher = more binding, comparable within an allelic series) | 12.3 upbm affinity estimate (log intensity, higher = more binding, comparable within an allelic series) | 13.9 upbm affinity estimate (log intensity, higher = more binding, comparable within an allelic series) | 12.3 upbm affinity estimate (log intensity, higher = more binding, comparable within an allelic series) | 13.1 upbm affinity estimate (log intensity, higher = more binding, comparable within an allelic series) | 10.8 upbm affinity estimate (log intensity, higher = more binding, comparable within an allelic series) | 13.5 upbm affinity estimate (log intensity, higher = more binding, comparable within an allelic series) | 11.2 upbm affinity estimate (log intensity, higher = more binding, comparable within an allelic series) | 13.2 upbm affinity estimate (log intensity, higher = more binding, comparable within an allelic series) | 12.8 upbm affinity estimate (log intensity, higher = more binding, comparable within an allelic series) | 11.8 upbm affinity estimate (log intensity, higher = more binding, comparable within an allelic series) | 13.4 upbm affinity estimate (log intensity, higher = more binding, comparable within an allelic series) | 12.5 upbm affinity estimate (log intensity, higher = more binding, comparable within an allelic series)
2 | GTAATTAA | 13.5 upbm affinity estimate (log intensity, higher = more binding, comparable within an allelic series) | 12.4 upbm affinity estimate (log intensity, higher = more binding, comparable within an allelic series) | 14.4 upbm affinity estimate (log intensity, higher = more binding, comparable within an allelic series) | 12 upbm affinity estimate (log intensity, higher = more binding, comparable within an allelic series) | 11.8 upbm affinity estimate (log intensity, higher = more binding, comparable within an allelic series) | 12.4 upbm affinity estimate (log intensity, higher = more binding, comparable within an allelic series) | 10.3 upbm affinity estimate (log intensity, higher = more binding, comparable within an allelic series) | 13.9 upbm affinity estimate (log intensity, higher = more binding, comparable within an allelic series) | 13.3 upbm affinity estimate (log intensity, higher = more binding, comparable within an allelic series) | 14.3 upbm affinity estimate (log intensity, higher = more binding, comparable within an allelic series) | 12.5 upbm affinity estimate (log intensity, higher = more binding, comparable within an allelic series) | 13.9 upbm affinity estimate (log intensity, higher = more binding, comparable within an allelic series) | 10.8 upbm affinity estimate (log intensity, higher = more binding, comparable within an allelic series) | 14.1 upbm affinity estimate (log intensity, higher = more binding, comparable within an allelic series) | 11.3 upbm affinity estimate (log intensity, higher = more binding, comparable within an allelic series) | 13.7 upbm affinity estimate (log intensity, higher = more binding, comparable within an allelic series) | 13.9 upbm affinity estimate (log intensity, higher = more binding, comparable within an allelic series) | 12.9 upbm affinity estimate (log intensity, higher = more binding, comparable within an allelic series) | 13.6 upbm affinity estimate (log intensity, higher = more binding, comparable within an allelic series) | 13.9 upbm affinity estimate (log intensity, higher = more binding, comparable within an allelic series)
3 | ATAATTAC | 13.5 upbm affinity estimate (log intensity, higher = more binding, comparable within an allelic series) | 12.1 upbm affinity estimate (log intensity, higher = more binding, comparable within an allelic series) | 14 upbm affinity estimate (log intensity, higher = more binding, comparable within an allelic series) | 11.8 upbm affinity estimate (log intensity, higher = more binding, comparable within an allelic series) | 11.6 upbm affinity estimate (log intensity, higher = more binding, comparable within an allelic series) | 12 upbm affinity estimate (log intensity, higher = more binding, comparable within an allelic series) | 10.2 upbm affinity estimate (log intensity, higher = more binding, comparable within an allelic series) | 13.7 upbm affinity estimate (log intensity, higher = more binding, comparable within an allelic series) | 12.8 upbm affinity estimate (log intensity, higher = more binding, comparable within an allelic series) | 14.2 upbm affinity estimate (log intensity, higher = more binding, comparable within an allelic series) | 12.3 upbm affinity estimate (log intensity, higher = more binding, comparable within an allelic series) | 13.9 upbm affinity estimate (log intensity, higher = more binding, comparable within an allelic series) | 10.8 upbm affinity estimate (log intensity, higher = more binding, comparable within an allelic series) | 14 upbm affinity estimate (log intensity, higher = more binding, comparable within an allelic series) | 11.2 upbm affinity estimate (log intensity, higher = more binding, comparable within an allelic series) | 13.7 upbm affinity estimate (log intensity, higher = more binding, comparable within an allelic series) | 13.4 upbm affinity estimate (log intensity, higher = more binding, comparable within an allelic series) | 12.2 upbm affinity estimate (log intensity, higher = more binding, comparable within an allelic series) | 13.5 upbm affinity estimate (log intensity, higher = more binding, comparable within an allelic series) | 13.5 upbm affinity estimate (log intensity, higher = more binding, comparable within an allelic series)
4 | ATAATTAT | 13.7 upbm affinity estimate (log intensity, higher = more binding, comparable within an allelic series) | 11.9 upbm affinity estimate (log intensity, higher = more binding, comparable within an allelic series) | 14.2 upbm affinity estimate (log intensity, higher = more binding, comparable within an allelic series) | 11.9 upbm affinity estimate (log intensity, higher = more binding, comparable within an allelic series) | 11.7 upbm affinity estimate (log intensity, higher = more binding, comparable within an allelic series) | 11.8 upbm affinity estimate (log intensity, higher = more binding, comparable within an allelic series) | 10.3 upbm affinity estimate (log intensity, higher = more binding, comparable within an allelic series) | 13.6 upbm affinity estimate (log intensity, higher = more binding, comparable within an allelic series) | 12.7 upbm affinity estimate (log intensity, higher = more binding, comparable within an allelic series) | 14.5 upbm affinity estimate (log intensity, higher = more binding, comparable within an allelic series) | 12.3 upbm affinity estimate (log intensity, higher = more binding, comparable within an allelic series) | 13.8 upbm affinity estimate (log intensity, higher = more binding, comparable within an allelic series) | 10.9 upbm affinity estimate (log intensity, higher = more binding, comparable within an allelic series) | 14 upbm affinity estimate (log intensity, higher = more binding, comparable within an allelic series) | 11.3 upbm affinity estimate (log intensity, higher = more binding, comparable within an allelic series) | 13.6 upbm affinity estimate (log intensity, higher = more binding, comparable within an allelic series) | 13.3 upbm affinity estimate (log intensity, higher = more binding, comparable within an allelic series) | 12.1 upbm affinity estimate (log intensity, higher = more binding, comparable within an allelic series) | 13.6 upbm affinity estimate (log intensity, higher = more binding, comparable within an allelic series) | 13.3 upbm affinity estimate (log intensity, higher = more binding, comparable within an allelic series)
